# Laboratory results published in PubChem BioAssay (NCATS).
# Calls of active or inactive are those of the source. Calls follow the shape of the dose curve; as a rule, active = well fitted curve in the direction sought with a large enough effect; inconclusive = small, poorly fitted or top-dose-only effect, or another doubt; inactive = no such curve, though single readings can be large or run the other way.
# Target: Galactokinase (Homo sapiens) (UniProt P51570)
# Assay: qHTS Validation Assay for Inhibitors of Human Galactokinase (GALK) (AID 493189)
# Conditions: purified human GALK enzyme activity, qHTS 7-point titration; series mostly up to 57.5 µM
# Source text: NIH Molecular Libraries Probe Production Centers Network [MLPCN]
# NIH Chemical Genomics Center [NCGC]
# Assay Submitter (PI): Kent Lai (University of Utah School of Medicine, 50 N Mario Capecchi Drive, Salt Lake City, UT 84132)
# Inherited deficiency of galactose-1-phosphate uridyltransferase (GALT) can result in a potentially lethal disorder called Classic Galactosemia (OMIM 230400). Several lines of evidence indicate that an elevated level of galactose-1-phosphate (gal-1-p), the product of galactokinase (GALK), is a major, if not sole, pathogenic mechanism in patients with classic galactosemia. Therefore, finding inhibitors of GALK is a potential novel therapy for this inherent metabolic disease and is the long term goal of this project.
# GALK (provided by the assay submitter) was assayed using ATP and D-(+)-Galactose (Sigma-Aldrich cat# G0750) as substrates. Promega Kinase-Glo Plus (cat# V3774) technology was used to detect the residual ATP following kinetic reaction. Briefly, the Kinase-Glo Plus contains Ultra-Glo [2] luciferase and D-luciferin which generates a bioluminescence signal from the remaining ATP.
# NCGC Assay Protocol Summary:
# Three uL/well of ATP-buffer solution (35 uM ATP, 20mM HEPES pH8.0, 5 mM MgCl2, 60 mM NaCl, 1 mM DTT, 0.01% BSA final concentration) was dispensed into 1536-well, assay plates (Greiner, solid white medium-binding plates) with Aurora Discovery BioRAPTR Flying Reagent Dispenser (FRD; Beckton-Dickenson). Compound solution (23 nL) was transferred to the assay plate using the Kalypsys 1536-pin tool. One uL/well GALK-galactose solution (5 nM GALK, 100 uM galactose, 20 mM HEPES pH8.0, 5 mM MgCl2, 60 mM NaCl, 1 mM DTT, 0.01% BSA final concentration) was then added using the FRD yielding a total kinase reaction volume of 4 uL/ well. After 1 hour of room temperature incubation, 4 uL Kinase-Glo Plus reagent was added for a final assay volume of 8 uL/ well. Luminescence was detected with the ViewLux plate reader (Perkin Elmer, Waltham, MA) after 10 min incubation using a 1 sec exposure time and 2x binning.
# Chain of Galactokinase (Homo sapiens) (P51570 whole entry, looked up): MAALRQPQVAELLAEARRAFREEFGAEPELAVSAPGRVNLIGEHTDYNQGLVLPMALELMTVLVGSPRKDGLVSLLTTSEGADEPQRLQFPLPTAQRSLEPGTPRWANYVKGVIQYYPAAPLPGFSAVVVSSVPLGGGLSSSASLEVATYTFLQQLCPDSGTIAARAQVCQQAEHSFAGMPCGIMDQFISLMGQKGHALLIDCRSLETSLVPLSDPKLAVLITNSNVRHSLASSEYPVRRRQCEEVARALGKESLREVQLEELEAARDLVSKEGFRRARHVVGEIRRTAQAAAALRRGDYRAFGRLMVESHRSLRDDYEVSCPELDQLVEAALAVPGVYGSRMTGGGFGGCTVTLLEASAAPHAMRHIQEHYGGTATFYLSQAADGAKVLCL
row,SMILES,outcome
1,CCCCCCCCCCCCCCCC(=O)NCCO,inactive
2,COc1ccc(Cl)cc1C(=O)NCCc1ccc(S(=O)(=O)NC(=O)NC2CCCCC2)cc1,inactive
3,CC(=O)OCC(=O)[C@@]1(O)CC[C@H]2[C@@H]3CCC4=CC(=O)CC[C@]4(C)[C@H]3C(=O)C[C@@]21C,inactive
4,CC(C(O)c1ccc(O)cc1)N1CCC(Cc2ccccc2)CC1 (stereo not given),inactive
5,C[C@]12CC[C@@H]3c4ccc(O)cc4CC[C@H]3[C@@H]1CCC2=O,inactive
6,C[C@](N)(Cc1ccc(O)cc1)C(=O)O,inactive
7,OCCN1CCN(CCCN2c3ccccc3Sc3ccc(Cl)cc32)CC1,inactive
8,CC[C@H]1CN2CCc3cc(OC)c(OC)cc3[C@@H]2C[C@@H]1C[C@H]1NCCc2cc(OC)c(OC)cc21,inactive
9,CC(C)(C)c1onc(OCP(=O)(O)O)c1CC(N)C(=O)O (stereo not given),inactive
10,CC(C)C(=O)c1c(C(C)C)nn2ccccc12,inactive
11,CNCCC(Oc1ccc(C(F)(F)F)cc1)c1ccccc1 (stereo not given),inactive
12,NC1CCN(c2cccc(Cl)n2)CC1,inactive
13,OCc1cc(C(O)CNCCCCCCOCCCCc2ccccc2)ccc1O (stereo not given),inactive
14,Cc1cc(N)c2ccccc2[n+]1CCCCCCCCCC[n+]1c(C)cc(N)c2ccccc21,inactive
15,CN(C)CC[C@@H](c1ccc(Cl)cc1)c1ccccn1,inactive
16,CSc1ccc2c(c1)N(CCC1CCCCN1C)c1ccccc1S2 (stereo not given),inactive
17,CC1=C(/C=C/C(C)=C/C=C/C(C)=C/C(=O)O)C(C)(C)CCC1,inactive
18,CN(C)CCC=C1c2ccccc2CCc2ccccc21,inactive
19,N=c1c[n+](N2CCOCC2)[n-]o1,inactive
20,CCCn1cnc2c1c(=O)n(CCCCC(C)=O)c(=O)n2C,inactive

row,SMILES,outcome
1,C[C@H]1O[C@@H](n2cc(F)c(=O)[nH]c2=O)[C@H](O)[C@@H]1O,inactive
2,CNCC(O)c1ccc(O)c(O)c1 (stereo not given),inactive
3,CNC(=O)Oc1ccc2c(c1)[C@]1(C)CCN(C)[C@@H]1N2C,inactive
4,C=Cc1c(C)c2cc3[nH]c(cc4nc(cc5nc(cc1[nH]2)C(C)=C5CCC(=O)O)C(CCC(=O)O)=C4C)c(C)c3C=C,inactive
5,Nc1cc(=O)[nH]c(N)n1,inactive
6,CSc1ccc2c(c1)C(N1CCN(C)CC1)Cc1ccccc1S2 (stereo not given),inactive
7,CN(C)CCCN1c2ccccc2Sc2ccc(Cl)cc21,inactive
8,CCN(CC)CCOC(=O)C1(C2CCCCC2)CCCCC1,inactive
9,CNCCCC1c2ccccc2C=Cc2ccccc21,inactive
10,O=C1N=C(O)CN1/N=C/c1ccc(-c2ccc([N+](=O)[O-])cc2)o1,inactive
11,CN(C)CCOC(C)(c1ccccc1)c1ccccn1 (stereo not given),inactive
12,CC(CN(C)C)CN1c2ccccc2CCc2ccccc21 (stereo not given),inactive
13,CCN(CC)CCNC(=O)c1cc(Cl)c(N)cc1OC,inactive
14,COC(=O)C1=C(C)NC(C)=C(C(=O)OC)C1c1ccccc1[N+](=O)[O-],inactive
15,CC(C)NC[C@H](O)c1ccc(O)c(O)c1,inactive
16,CCN(CC)CCCC(C)Nc1c2ccc(Cl)cc2nc2ccc(OC)cc12 (stereo not given),inactive
17,CC1=C(CC(=O)O)c2cc(F)ccc2/C1=C\c1ccc(S(C)=O)cc1 (stereo not given),inactive
18,CC(CN1c2ccccc2Sc2ccccc21)N(C)C (stereo not given),inactive
19,NC(N)=NCCC[C@H](N)C(=O)O,inactive
20,C#CCN(C)Cc1ccccc1,inactive
